PubChem BioAssay AID1345085 (National Center for Advancing Translational Sciences (NCATS), 2018)
Records with an inconclusive call do not appear. A number with no mark means an inactive call. Calls of active or inactive are those of the source. Calls come from the whole dose curve; as a rule, active = well fitted cell-killing curve with a large enough effect; inconclusive = small, poorly fitted or top-dose-only effect, or effect the other way; inactive = no such curve, though single readings can be large or run the other way.

system: CAOV3; assay: Confirmatory qHTS for gynecologic anti-cancer compounds from libraries of approved drugs and bioactive compounds; details: gynecologic cancer cell panel viability, ATPlite luminescence, 48 h; series mostly up to 57.6 µM; note: nearly all actives have a fitted effect of over 55% in size
How it was run: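 IC50 values derive from an ATPlite ATP-content luminescence assay following 48 h treatment at 37 C. Each compound ran as an 11-concentration, threefold series (57.5 uM to 0.977 nM); HEK 293T served as control line for selectivity index.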
% is set by controls: 0 for no effect and ±100 for the full control effect; potency is the fitted concentration of half-maximal effect.

Structure (SMILES)	Potency	activity change, negative = viability loss
COc1c(C)c2c(c(O)c1C/C=C(\C)CCC(=O)O)C(=O)OC2	inactive	
O=C(Nc1cccnc1)N1CCC(Cc2cccc(Oc3ccc(C(F)(F)F)cn3)c2)CC1	inactive	
Cc1nc(Nc2n[nH]c3c2CN(C(=O)NC(CN(C)C)c2ccccc2)C3(C)C)c2sccc2n1 (centres undefined)	0.306 µM (active)	
Cc1cnc(Nc2ccc(CN3CCOCC3)cc2)nc1Nc1cccc(S(=O)(=O)NC(C)(C)C)c1	3.85 µM (active)	
CN(c1nccc(=O)[nH]1)C1CCN(c2nc3ccccc3n2Cc2ccc(F)cc2)CC1	inactive	
Cc1nc(Nc2ncc(C(=O)Nc3c(C)cccc3Cl)s2)cc(N2CCN(CCO)CC2)n1	24.3 µM (active)	
COc1cccc2c1C(=O)c1c(O)c3c(c(O)c1C2=O)C[C@@](O)(C(=O)CO)C[C@@H]3O[C@H]1C[C@H](N)[C@H](O)[C@H](C)O1	2.43 µM (active)	
Cc1cc(Nc2cc(N3CCN(C)CC3)nc(Sc3ccc(NC(=O)C4CC4)cc3)n2)n[nH]1	inactive	
C#C[C@]1(O)CC[C@H]2[C@@H]3CCC4=CC(=O)CC[C@@H]4[C@H]3CC[C@@]21CC	inactive	
CCCCN(CCCC)CC(O)c1cc(Cl)cc2c1-c1ccc(Cl)cc1/C2=C/c1ccc(Cl)cc1 (centres undefined)	inactive	
COc1cc(C(=O)N2CCC(N3CCN(C)CC3)CC2)ccc1Nc1ncc2c(n1)N(C)c1ccccc1C(=O)N2C	10.9 µM (active)	
Cn1cnc2c(F)c(Nc3ccc(Br)cc3F)c(C(=O)NOCCO)cc21	inactive	
NS(=O)(=O)OC[C@@H]1C[C@@H](n2ccc3c(N[C@H]4CCc5ccccc54)ncnc32)C[C@@H]1O	3.06 µM (active)	
Oc1cn2c(n1)Nc1ccc(Cl)c(Cl)c1C2	inactive	
CCc1cccc(CC)c1NC(=O)N1Cc2[nH]nc(NC(=O)c3ccc(N4CCN(C)CC4)cc3)c2C1	2.43 µM (active)	
NC1(c2ccc(-c3nc4ccn5c(=O)[nH]nc5c4cc3-c3ccccc3)cc2)CCC1	inactive	
CC[C@H](Nc1ncnc2nc[nH]c12)c1nc2cccc(F)c2c(=O)n1-c1ccccc1		-13.8% [at 10.7 µM]

Structure (SMILES)	Potency	activity change, negative = viability loss
COc1cc(N2CCC(N(C)C)CC2)ccc1Nc1ncc(Cl)c(Nc2ccccc2P(C)(C)=O)n1	10.9 µM (active)	
CCCC(=O)O[C@]1(C(=O)CCl)[C@@H](C)C[C@H]2[C@@H]3CCC4=CC(=O)C=C[C@]4(C)[C@@]3(F)C(=O)C[C@@]21C	inactive	
O=c1[nH]c(=O)n([C@H]2C[C@H](O)[C@@H](CO)O2)cc1Br	inactive	
O=C(/C=C/c1cccc(S(=O)(=O)Nc2ccccc2)c1)NO	10.6 µM (active)	
Cn1cc(-c2ccc3ncc(Cc4ccc5ncccc5c4)n3n2)cn1	inactive	
CC(C)Oc1ccc2c(=O)c(-c3ccccc3)coc2c1	15.3 µM (active)	
Nc1ncnc2c1ncn2[C@@H]1O[C@H](CO)C[C@H]1O	inactive	
CC[C@@]1(O)C(=O)OCc2c1cc1n(c2=O)Cc2cc3c(CN(C)C)c(O)ccc3nc2-1	0.544 µM (active)	
Cc1ccc(C(=O)Nc2ccc(Oc3cc4cnn(C)c4cc3-c3cn[nH]c3)c(F)c2)c(=O)n1-c1ccc(F)cc1	6.85 µM (active)	
CC(C)CC(=O)Nc1n[nH]c2c1CN(C(=O)C1CCN(C)CC1)C2(C)C	1.22 µM (active)	
COc1cc(F)c(F)c(Nc2ccc(I)cc2F)c1NS(=O)(=O)C1(CC(O)CO)CC1 (centres undefined)	inactive	
COc1ccc(-c2cc3nccn3c(Nc3ncccc3C(N)=O)n2)cc1OC	inactive	
CC[C@@]1(O)C(=O)OCc2c1cc1n(c2=O)Cc2cc3cc(O)ccc3nc2-1	0.109 µM (active)	
CN(C)CCC(CSc1ccccc1)Nc1ccc(S(=O)(=O)NC(=O)c2ccc(N3CCN(Cc4ccccc4-c4ccc(Cl)cc4)CC3)cc2)cc1[N+](=O)[O-] (centres undefined)	9.68 µM (active)	
COC(C(=O)N1Cc2[nH]nc(NC(=O)c3ccc(N4CCN(C)CC4)cc3)c2C1)c1ccccc1 (centres undefined)	1.53 µM (active)	
O=C(Nc1cn[nH]c1-c1nc2ccc(CN3CCOCC3)cc2[nH]1)NC1CC1	0.122 µM (active)	
CC(Oc1cc(-n2cnc3ccc(CN4CCN(C)CC4)cc32)sc1C(N)=O)c1ccccc1C(F)(F)F (centres undefined)	27.3 µM (active)	
